Assay results from PubChem BioAssay AID1159580 (chemical genetic matrix, 2015).
“And” between values parts separate entries of the source, which are not always exact repeats. Equal entries are not always repeated. Hit rate of the full screen: of about 5,500 compounds, about 2,000 (36%) were called active. Another 18% or so got no clear call; they are omitted. No stated cut-off is given here; in the data, active means normalized growth mostly below about 0.91 (no sharp cut-off); inconclusive means no clear call, values can overlap the other calls; inactive means mostly above about 0.92. This is one part of the list.

Experiment: chemical genetic growth profiling, strain panel (AID 1159580);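 further: tested at 20 µM; growth read once vehicle control cultures reached saturation at 30 °C; 1 = growth at the plate median or of vehicle wells; lower values mean less growth of the strain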
Conditions: S. cerevisiae deletion strains, growth OD

Measured: normalized growth

CCCN(CCC)C(=O)C(CCC(=O)O)NC(=O)c1ccccc1 (stereo not given)
inactive: locus YAL013W, strain DEP1, active compounds read low 0.996 and 1.01 | locus YAL021C, strain ccr4, active compounds read low 0.98 | locus YAL026C, strain drs2, active compounds read low 0.987 | locus YAL030W, strain snc1, active compounds read low 1 | locus YAL040C, strain CLN3, active compounds read low 1 | locus YBL061C, strain skt5, active compounds read low 0.983 | locus YBR009C, strain hhf1, active compounds read low 0.992 | locus YBR021W, strain FUR4, active compounds read low 1.01 | locus YBR023C, strain chs3, active compounds read low 0.992 | locus YBR171W, strain sec66, active compounds read low 0.98 | locus YBR229C, strain ROT2, active compounds read low 0.999 | locus YBR231C, strain swc5, active compounds read low 0.979 | locus YBR279W, strain paf1, active compounds read low 0.979 | locus YCL011C, strain gbp2, active compounds read low 0.983 | locus YCL016C, strain dcc1, active compounds read low 1.01 | locus YCL029C, strain bik1, active compounds read low 0.985 | locus YCL061C, strain MRC1 (second series), active compounds read low 1 | locus YCL061C, strain MRC1, active compounds read low 0.994 | locus YCL069W, strain vba3, active compounds read low 0.996 | locus YCR088W, strain abp1, active compounds read low 0.98 | locus YDL005C, strain med2, active compounds read low 0.99 | locus YDL035C, strain GPR1, active compounds read low 1.02 | locus YDL040C, strain nat1, active compounds read low 0.993 | locus YDL074C, strain BRE1, active compounds read low 0.987 | locus YDL101C, strain DUN1, active compounds read low 0.994 | locus YDL134C, strain PPH21, active compounds read low 0.996 | locus YDL185W, strain tfp1, active compounds read low 0.958 | locus YDL192W, strain arf1, active compounds read low 0.979 | locus YDR001C, strain nth1, active compounds read low 0.973 | locus YDR069C, strain doa4, active compounds read low 0.993 | locus YDR101C, strain arx1, active compounds read low 0.994 | locus YDR137W, strain rgp1, active compounds read low 1.02 | locus YDR150W, strain NUM1, active compounds read low 0.991 and 0.999 | locus YDR159W, strain sac3, active compounds read low 0.935 | locus YDR162C, strain NBP2, active compounds read low 1 | locus YDR195W, strain ref2 1.02 | locus YDR297W, strain sur2, active compounds read low 0.987 | locus YDR318W, strain mcm21, active compounds read low 0.994 | locus YDR334W, strain swr1, active compounds read low 0.962 | locus YDR335W, strain msn5, active compounds read low 0.981 | locus YDR363W, strain ESC2, active compounds read low 1.01 | locus YDR388W, active compounds read low 1 | locus YDR392W, strain spt3, active compounds read low 0.986 | locus YDR502C, strain sam2, active compounds read low 1.01 | locus YEL003W, strain gim4, active compounds read low 0.997 | locus YEL037C, strain rad23, active compounds read low 0.982 | locus YEL061C, strain CIN8 (second series), active compounds read low 0.965 | locus YEL061C, strain CIN8, active compounds read low 0.992 | locus YER002W, strain NOP16, active compounds read low 0.986 | locus YER015W, strain faa2, active compounds read low 0.989 | locus YER016W, strain bim1, active compounds read low 0.992 | locus YER110C, active compounds read low 0.991 | locus YER111C, strain swi4, active compounds read low 0.996 | locus YER155C, strain BEM2 (second series), active compounds read low 0.985 | locus YER155C, strain BEM2, active compounds read low 1 | locus YER167W, strain BCK2, active compounds read low 0.993 | locus YFR010W, strain ubp6, active compounds read low 0.982 | locus YGL078C, strain dbp3, active compounds read low 0.996 | locus YGL086W, strain mad1, active compounds read low 1.01 | locus YGL167C, strain pmr1, active compounds read low 0.986 | locus YGL173C, strain kem1, active compounds read low 0.982 | locus YGL227W, strain vid30, active compounds read low 0.986 | locus YGL240W, strain doc1, active compounds read low 0.987 | locus YGL248W, strain PDE1, active compounds read low 1.01 | locus YGL253W, strain hxk2, active compounds read low 0.982 | locus YGR078C, strain PAC10, active compounds read low 0.984 and 1.01 | locus YGR135W, strain pre9, active compounds read low 0.989 | locus YGR229C, strain SMI1, active compounds read low 1.02 | locus YGR252W, strain gcn5, active compounds read low 1.13 | locus YHR013C, strain ard1, active compounds read low 1.01 | locus YHR027C, strain rpn1, active compounds read low 0.982 | locus YHR030C, strain SLT2, active compounds read low 0.992 | locus YHR079C, strain IRE1 (second series), active compounds read low 0.991 | locus YHR079C, strain IRE1, active compounds read low 0.979 | locus YHR094C, strain hxt1, active compounds read low 0.943 | locus YHR129C, strain ARP1, active compounds read low 0.998 | locus YHR142W, strain chs7, active compounds read low 0.977 | locus YHR200W, strain rpn10, active compounds read low 0.989 | locus YIL066C, strain RNR3, active compounds read low 0.994 | locus YIL073C, strain SPO22, active compounds read low 0.93 | locus YIL125W, strain kgd1, active compounds read low 0.985 | locus YIR030C, strain dcg1, active compounds read low 0.988 | locus YJL092W, strain hpr5, active compounds read low 0.997 | locus YJL095W, strain BCK1 (second series), active compounds read low 0.968 | locus YJL095W, strain BCK1, active compounds read low 0.968 and 0.993 | locus YJL115W, strain asf1, active compounds read low 0.99 | locus YJL129C, strain trk1, active compounds read low 0.968 | locus YJL134W, strain LCB3, active compounds read low 1 | locus YJL154C, strain vps35, active compounds read low 0.962 | locus YJL164C, strain tpk1, active compounds read low 1 | locus YJL166W, strain qcr8, active compounds read low 0.983 | locus YJL168C, strain set2, active compounds read low 0.985 | locus YJL187C, strain SWE1 (second series), active compounds read low 0.982 | locus YJR043C, strain POL32, active compounds read low 0.985 | locus YJR066W, strain TOR1, active compounds read low 0.926
